Laboratory results published in PubChem BioAssay AID1159580 (chemical genetic matrix, 2015).
Screen size: about 5,500 compounds; about 2,000 (36%) were called active. Another 18% or so got no clear call; they are omitted. Cut-off read from the data, not from the text of the source: active = normalized growth mostly below about 0.91 (no sharp cut-off); inconclusive = no clear call, values can overlap the other calls; inactive = mostly above about 0.92. The list shows a part of the results.

Assay: chemical genetic growth profiling, strain panel (AID 1159580);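 note: tested at 20 µM; growth read once vehicle control cultures reached saturation at 30 °C; 1 = growth at the plate median or of vehicle wells; lower values mean less growth of the strain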
Details: S. cerevisiae deletion strains, growth OD
[1] = locus YAR019C, strain CDC15, active compounds read low
[2] = locus YBL105C, strain PKC1, active compounds read low
[3] = locus YBR135W, strain CKS1, active compounds read low
[4] = locus YBR136W, strain MEC1, active compounds read low
[5] = locus YBR160W, strain CDC28, active compounds read low
[6] = locus YDL017W, strain CDC7, active compounds read low
[7] = locus YDL028C, strain MPS1, active compounds read low
[8] = locus YDL101C, strain DUN1, active compounds read low
[9] = locus YDL108W, strain KIN28, active compounds read low
[10] = locus YDL132W, strain cdc53, active compounds read low
[11] = locus YDL214C, strain PRR2, active compounds read low
[12] = locus YDR052C, strain DBF4, active compounds read low
[13] = locus YDR054C, strain cdc34, active compounds read low
[14] = locus YDR226W, strain ADK1, active compounds read low
[15] = locus YDR477W, strain SNF1, active compounds read low
[16] = locus YER123W, strain YCK3, active compounds read low
[17] = locus YER133W, strain GLC7, active compounds read low
[18] = locus YFL009W, strain cdc4, active compounds read low
[19] = locus YFL029C, strain CAK1, active compounds read low
[20] = locus YFR003C, strain YPI1, active compounds read low
[21] = locus YFR019W, strain FAB1, active compounds read low
[22] = locus YFR028C, strain CDC14, active compounds read low
[23] = locus YGR040W, strain KSS1, active compounds read low
[24] = locus YGR052W, strain FMP48, active compounds read low
[25] = locus YGR092W, strain DBF2, active compounds read low
[26] = locus YHR030C, strain SLT2, active compounds read low
[27] = locus YHR079C, strain IRE1, active compounds read low
[28] = locus YHR082C, strain KSP1, active compounds read low
[29] = locus YHR205W, strain SCH9, active compounds read low
[30] = locus YIL147C, strain SLN1, active compounds read low
[31] = locus YJL095W, strain BCK1, active compounds read low
[32] = locus YJL128C, strain PBS2, active compounds read low
[33] = locus YJL157C, strain FAR1, active compounds read low
[34] = locus YJR016C, strain ILV3, active compounds read low
[35] = locus YJR066W, strain TOR1 (second series), active compounds read low
[36] = locus YJR066W, strain TOR1, active compounds read low
[37] = locus YKL048C, strain ELM1, active compounds read low
[38] = locus YKL067W, strain YNK1, active compounds read low
[39] = locus YKL101W, strain HSL1, active compounds read low
[40] = locus YKL193C, strain SDS22, active compounds read low
[41] = locus YKL203C, strain TOR2, active compounds read low
[42] = locus YLR113W, strain HOG1, active compounds read low
[43] = locus YLR133W, strain CKI1, active compounds read low
[44] = locus YLR403W, strain SFP1, active compounds read low
[45] = locus YML070W, strain DAK1, active compounds read low
[46] = locus YMR001C, strain CDC5, active compounds read low
[47] = locus YMR205C, strain PFK2 (second series), active compounds read low
[48] = locus YMR277W, strain FCP1, active compounds read low
[49] = locus YNL006W, strain LST8, active compounds read low
[50] = locus YNL020C, strain ARK1, active compounds read low
[51] = locus YNL161W, strain CBK1, active compounds read low
[52] = locus YNL183C, strain NPR1, active compounds read low
[53] = locus YNL207W, strain RIO2, active compounds read low
[54] = locus YNL222W, strain SSU72, active compounds read low
[55] = locus YNL307C, strain MCK1 (second series), active compounds read low
[56] = locus YOL078W, strain AVO1, active compounds read low
[57] = locus YOL136C, strain PFK27, active compounds read low
[58] = locus YOR061W, strain CKA2, active compounds read low
[59] = locus YOR119C, strain RIO1, active compounds read low
[60] = locus YOR231W, strain MKK1, active compounds read low
[61] = locus YOR329C, strain SCD5, active compounds read low
[62] = locus YPL031C, strain PHO85, active compounds read low
[63] = locus YPL153C, strain RAD53, active compounds read low
[64] = locus YPL204W, strain HRR25, active compounds read low
[65] = locus YPL209C, strain IPL1, active compounds read low
[66] = locus YPL256C, strain CLN2, active compounds read low
[67] = locus YPR025C, strain CCL1, active compounds read low
[68] = locus YPR106W, strain ISR1, active compounds read low
[69] = locus YPR111W, strain DBF20, active compounds read low
[70] = strain NNK1, active compounds read low
[71] = strain TSCII, active compounds read low

Measured: normalized growth

Clc1cc(Cl)cc(-c2nc(SCc3ccc(Cl)cc3Cl)n[nH]2)c1
inactive: [1] 0.991 | [2] 0.99 | [3] 0.982 | [4] 0.998 | [5] 0.991 | [6] 0.987 | [7] 0.995 | [8] 1 | [9] 0.986 | [10] 0.981 | [11] 0.913 | [12] 0.998 | [13] 0.984 | [14] 0.992 | [15] 0.938 | [16] 0.908 | [17] 0.968 | [18] 0.981 | [19] 0.995 | [20] 0.995 | [21] 0.901 | [22] 1 | [23] 0.964 | [24] 0.937 | [25] 0.839 | [27] 0.845 | [28] 0.911 | [29] 0.829 | [30] 0.992 | [31] 0.81 | [32] 0.964 | [33] 0.942 | [34] 0.987 | [35] 0.98 | [36] 0.893 | [37] 0.964 | [38] 0.882 | [39] 0.891 | [40] 0.985 | [41] 1.05 | [43] 0.924 | [44] 0.963 | [45] 0.92 | [46] 0.988 | [47] 0.927 | [48] 0.983 | [49] 0.965 | [50] 0.914 | [51] 0.991 | [52] 0.916 | [53] 0.983 | [54] 0.987 | [55] 0.864 | [56] 0.985 | [57] 0.893 | [58] 0.756 | [59] 0.956 | [60] 0.873 | [61] 0.986 | [62] 0.927 | [63] 0.889 | [64] 0.915 | [65] 0.985 | [67] 0.98 | [68] 0.981 | [69] 0.948 | [70] 0.981 | [71] 0.993
active: [26] 0.356 | [42] 0.772 | [66] 0.835

CSc1n[nH]c(-c2cc(C(F)(F)F)cc(C(F)(F)F)c2)n1
inactive: [1] 0.939 | [2] 0.952 | [3] 0.946 | [4] 0.948 | [5] 0.939 | [6] 0.955 | [7] 0.939 | [8] 0.973 | [9] 0.918 | [10] 0.955 | [11] 0.892 | [12] 0.977 | [13] 0.938 | [14] 0.942 | [15] 0.895 | [16] 0.892 | [17] 0.935 | [18] 0.92 | [19] 0.918 | [20] 0.953 | [21] 0.979 | [22] 0.936 | [23] 0.893 | [24] 0.92 | [25] 0.894 | [27] 0.82 | [28] 0.914 | [29] 0.785 | [30] 0.941 | [31] 0.791 | [32] 0.859 | [33] 0.938 | [34] 0.947 | [35] 0.939 | [36] 0.859 | [37] 0.904 | [38] 0.887 | [39] 0.853 | [40] 0.939 | [41] 1 | [43] 0.904 | [44] 0.927 | [45] 0.878 | [46] 0.937 | [47] 0.925 | [48] 0.921 | [49] 0.945 | [50] 0.897 | [51] 0.948 | [52] 0.868 | [53] 0.947 | [54] 0.927 | [55] 0.856 | [56] 0.953 | [57] 0.84 | [58] 0.937 | [59] 0.942 | [60] 0.776 | [61] 0.95 | [62] 0.885 | [63] 0.887 | [64] 0.864 | [65] 0.952 | [67] 0.946 | [68] 0.929 | [69] 0.952 | [70] 0.917 | [71] 0.937
active: [26] 0.671 | [42] 0.615 | [66] 0.709
